Compounds without any hit were thinned out: in the full panel of roughly 83,000, 20% have a hit.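 Percent growth is the endpoint: 0 to 100 indicates growth inhibition (40 means 60% inhibition), 0 means no net growth, and negative values indicate cell death.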 Values without a mark were called inactive. Active and inactive are the calls of the source. Rule for the calls: active = growth percent below 10; inactive = the rest.
Legend:
Assay in all cases: NCI-60 one-dose screen, 48 h (100 = growth as untreated, 0 = no growth, -100 = all killed)
NCI-H23 lung = details: 10 µM unless noted
NCI-H322M lung = details: 10 µM unless noted
HOP-62 NSCLC = details: 10 µM unless noted
NCI-H460 lung = details: 10 µM unless noted
HOP-92 NSCLC = details: 10 µM unless noted
NCI-H522 lung = details: 10 µM
A549/ATCC NSCLC = details: 10 µM unless noted
786-0 renal = details: 10 µM unless noted
COLO 205 colon = details: 10 µM unless noted

Structure (SMILES) | growth (NCI-H23 lung) | growth (NCI-H322M lung) | growth (HOP-62 NSCLC) | growth (NCI-H460 lung) | growth (HOP-92 NSCLC) | growth (NCI-H522 lung) | growth (A549/ATCC NSCLC) | growth (786-0 renal) | growth (COLO 205 colon)
O=C(CC(O)c1ccccc1)Nc1ccccn1 (stereo not drawn) | 98.6% | 93.3% | 103% | 112% | 77% | 96% | 95.8% | 102% | 
COc1ccc(NS(=O)(=O)c2ccc(-c3cnc(C4CC4)o3)cc2)cc1 | 71.9% | 91.8% | 54.8% | 33.2% | 63% | 51% | 54.7% | 81.3% | 
O=C(N/N=C(\CS(=O)(=O)c1ccccc1)c1cc2ccccc2oc1=O)c1ccccc1 | 97.9% | 107% | 117% | 101% | 117% | 100% | 93.1% | 106% | 
O=c1oc2ccccc2cc1-c1csc(N=Nc2c(O)[nH]c3ccc(Br)cc23)n1 | 98.6% | 102% | 104% | 100% | 123% | 99.5% | 93.8% | 103% | 
NC(=S)N/N=C1\c2ccccc2-c2c(F)c(F)c(F)c(F)c21 | 72.4% | 93.5% | 75.6% | 76.6% | 87% | 57.4% | 87.5% | 88.8% | 
O=C(N/N=C/c1ccc(OC(F)F)c(OC2CCCC2)c1)c1cnn2c1NC(c1ccccc1)C2 (stereo not drawn) | 97.5% | 92.6% | 84.9% | 82.4% | 80.6% | 78.8% | 73.8% | 89.2% | 
O=C(c1ccc2ncc(-c3nc(NC4CC4)ncc3F)n2c1)N1CCOCC1 | 42.5% | 15.4% | 7.33% (active) | 4.24% (active) | -2.24% (active) | 72.6% | 13.9% | 9.09% (active) | 
N#C/C(=C\c1ccc[nH]1)c1cc2ccccc2[nH]1 | 39.1% | 87.5% | 85.1% | 71.1% | 76.9% |  | 54.2% | 93.4% | 88.6%
CC(C)OC1=C(Cl)C(=O)c2ccccc2C1=O | 81.8% | 95% | 92.1% | 103% | 99.8% |  | 102% | 108% | 97.7%
O=C(N/N=C/c1ccc2c(c1)OCO2)c1cnn2c1NC(c1ccccc1)C2 (stereo not drawn) | 57.1% | 59.6% | 60.5% | 30.1% | 73.7% | 45.7% | 45% | 78.9% | 
CC[Si](CC)(CC)OC1[C@@H](O[Si](CC)(CC)CC)[C@@H](CNC(=O)NC)O[C@H]1n1cnc2c(NC(=O)Nc3ccccc3)ncnc21 (stereo partly drawn) | 51.9% | 96.3% | 95.9% | 24.8% | 67.2% |  | 68.5% | 89.6% | 
CC(C)(C)[Si](C)(C)OC1[C@@H](COC(N)=O)O[C@@H](n2cnc3c(N)ncnc32)[C@H]1O[Si](C)(C)C(C)(C)C (stereo partly drawn) | 87.9% | 114% | 95.7% | 83.9% | 55.3% |  | 67.8% | 91.2% | 103%
O=C1C(OCCOc2ccccc2)=C(OCCOc2ccccc2)C(=O)c2ccccc21 | 16.3% | 60.3% | 56.4% | -26% (active) | 102% |  | 17.4% | 100% | 102%
COc1cccc(OC)c1OC(=O)c1ccccc1 | 100% | 109% | 110% | 102% | 82.5% | 95.5% | 96.5% | 106% | 
COc1cc(Cn2cc(F)c(=O)[nH]c2=O)cc(OC)c1 | 103% [50 µM] | 99% [50 µM] | 88.2% [50 µM] | 103% [50 µM] | 101% [50 µM] |  | 102% [50 µM] | 97.5% [50 µM] | 117% [50 µM]
NS(=O)(=O)c1ccc(C(=O)N/N=C(\CS(=O)(=O)c2ccccc2)c2cc3cc(Br)ccc3o2)cc1 | 80.7% | 103% | 96% | 96.3% | 77.2% | 80.2% |  | 101% | 

Structure (SMILES) | growth (NCI-H23 lung) | growth (NCI-H322M lung) | growth (HOP-62 NSCLC) | growth (NCI-H460 lung) | growth (HOP-92 NSCLC) | growth (NCI-H522 lung) | growth (A549/ATCC NSCLC) | growth (786-0 renal) | growth (COLO 205 colon)
CC(C)(C)[Si](C)(C)OC1[C@@H](CNC(=O)NC(=O)CCl)O[C@@H](n2cnc3c(N)ncnc32)[C@H]1O[Si](C)(C)C(C)(C)C (stereo partly drawn) | -72.4% (active) | 111% | -60.1% (active) | -82.4% (active) | -79.2% (active) |  | -22.3% (active) | -55.4% (active) | -16.8% (active)
Cc1ccc2nc(NC(=O)CSC(=S)N3CCN(Cc4ccccc4)CC3)sc2c1 | 1.13% (active) | -71.8% (active) | -59.1% (active) | -70.9% (active) | -55.4% (active) |  | 1.71% (active) | -21.1% (active) | -63.3% (active)
O=C(c1cnn2c1NC(c1ccc(F)cc1)C2)N1CCCCC1 (stereo not drawn) | 105% | 112% | 92.1% | 105% | 97% | 93.3% | 98.2% | 106% | 
COc1ccc(/C=C/C(=O)N2CCC(O)CC2)cc1OC1CCCC1 | 103% | 108% | 95.1% | 104% | 95.7% | 87.1% |  | 104% | 
CCN1CCN(C(=S)SCC(=O)Nc2nc3ccc(OC)cc3s2)CC1 | 100% | 92.3% | 97.2% | 113% | 83.8% |  | 99.5% | 107% | 
O=c1[nH]c(=S)c2c(n1CCCO)CCC2 | 99.8% | 108% | 104% | 107% | 109% | 88.4% |  | 102% | 
CCCCOC(=O)C1OC(Oc2ccc3c(C)cc(=O)oc3c2)[C@@H](OC(C)=O)C(OC(C)=O)C1OC(C)=O (stereo partly drawn) | 99.9% | 104% | 98.7% | 105% | 98.3% | 88.8% |  | 98.5% | 
O=c1nc(NO)[nH]c(=O)n1Cc1ccccc1 | 105% | 120% | 110% | 109% | -3.57% (active) |  | 111% | 101% | 
COC(=O)c1c2c(c(C)[n+]([O-])c1C)C(=O)C(NCc1ccc(O)cc1)=CC2=O | -57.4% (active) | 0.623% (active) | -7.28% (active) | -3.38% (active) | 34% | -33.2% (active) | 4.46% (active) | 7.96% (active) | 
O=C(NCc1ccc(F)cc1)C1CN(c2ccc(Cl)cc2)N(c2ccc(Cl)cc2)C1=O (stereo not drawn) | 78.8% | 93.1% | 60.5% | 48% | 91.1% | 52.5% | 48.8% | 79.1% | 
COc1cc2cc(Oc3ccc(NC(=O)Nc4cccc(C(F)(F)F)c4)cc3)c(C)nc2cc1OCCN1CCCCC1 | -75.4% (active) | -14.5% (active) | -68.8% (active) | -84.2% (active) | 23.4% |  | -56.2% (active) | -83.7% (active) | -74.9% (active)
COc1ccc(OC2=CC(=O)c3ccc(C)nc3C2=O)cc1 | 65.7% | 102% | 89.1% | 86.1% | 122% | 55.2% |  | 109% | 
Nc1cc2[nH]c(=O)c3ccccc3c2cc1Br | 70.5% | 86% | 68.9% | 67.3% | 58.4% | 90% | 84.5% | 104% | 
CC(C)(C)[Si](C)(C)OC1[C@@H](COC(=O)NC(=O)CCl)O[C@@H](n2cnc3c(N)ncnc32)[C@H]1O[Si](C)(C)C(C)(C)C (stereo partly drawn) | -45% (active) | 113% | 81.9% | 64.6% | 12.7% |  | 62.6% | 4.11% (active) | 27.5%
CCN(CC)c1ccc2c(c1)OS(=O)(=O)N=C2 | 95.6% | 107% | 99.9% | 109% | 85.4% | 97.6% | 106% | 93% | 
O=c1c2cc(F)ccc2oc2c(NCCNCCO)nc3ccccc3c12 | 53% | 36.1% | 35.5% | 13.1% | 38.4% | 39.8% | 45.1% | 42% | 

Source: PubChem BioAssay (NCI)
